Here are results for 40 compounds from PubChem BioAssay (Tox21).

Results filed as inconclusive are left out. Where a call stands in place of a potency, no number is given. Activity calls are given as the source filed them. Calls follow the shape of the dose curve; as a rule, active = well fitted cell-killing curve with a large enough effect in the repeat runs; inconclusive = weak or mixed curves, or effect the other way; inactive = no such curve, though single readings can be large or run the other way.

A short description of this test: qHTS assay to identify small molecule antagonists of the thyroid receptor (TR) signaling pathway - cell viability counter screen (AID 743064). Also: nearly all actives have a fitted effect of over 50% in size. Conditions: GH3.TRE-Luc viability, CellTiter-Fluor, 24 h; series mostly up to 70.3 µM. The source says:
National Center for Advancing Translational Sciences [NCATS]
NIH Chemical Genomics Center [NCGC]
U.S. Environmental Protection Agency [EPA]
National Institutes of Environmental Health Sciences [NIEHS]
National Toxicology Program [NTP]
U.S. Food and Drug Administration [FDA]
Thyroid receptor (TR), a nuclear hormone receptor, plays an important role in development, proliferation, differentiation, metabolism, brain function, and cardiovascular system. […] To profile the Tox21 10K compound library in TR signaling, a cell-based GH3-TRE-Luc assay (GH3.TRE-Luc cell line, developed by the laboratory of Dr. Albertinka J. Murk, Wageningen University) was used to measure the inhibition of TR. GH3 (rat pituitary tumor) cells stably expressing a TR activity sensor consisting of two TR response elements and a luciferase reporter gene. The cytotoxicity of the Tox21 compound library against the GH3.TRE-Luc cell line was tested in parallel by measuring the cell viability using CellTiter-Fluor assay (Promega, Madison, WI) in the same wells.
Tox21 Assay Protocol Summary:
GH3.TRE-Luc cells were dispensed at 1500 cells/4 uL/well into 1536-well white solid bottom plates using a Multidrop Combi dispenser (Thermo Fisher Scientific Inc., Waltham, MA). After the assay plates were incubated at 37 C for 4 hours, 23 nL of library compound or DMSO controls was transferred to the assay plates by a pintool station (Kalypsys, San Diego, CA), followed by addition of 1 ul of T3 (1 nM, final concentration in the wells) to stimulate TR transactivation. The assay plates were incubated at 37 C for 23.5 h, and then 1 uL of CellTiter-Fluor reagent (Promega, Madision, WI) of measuring cytotoxicity was added to each well using a Bioraptr Flying Reagent Dispenser (FRD) workstation (Beckman Coulter, Indianapolis, IN, USA). The plates were incubated at 37C and 5% CO2 for additional 30 min, and fluorescence intensity was measured by a ViewLux plate reader (PerkinElmer, Shelton, CT).
On to `CCO[Si](CCCS)(OCC)OCC`, for which the Potency entry is “inactive”.

Take `NCCN1CCOCC1`: the Potency entry is “inactive”. Regarding `NCCS`, the Potency result is “inactive”. With `CC1(CO)CN(c2ccccc2)NC1=O` (stereo not given), the Potency entry is “inactive”. With `CCCCCCN`, the Potency result is “inactive”. As to `O=C1CCCC(=O)O1`, the Potency entry was “inactive”. To `Brc1ccc(-c2ccccc2)cc1` belongs “inactive”; to `CC(COC(C)(C)C)OCCCO` (stereo not given), “inactive”.

Regarding `CN(C)CCOCCO`, the Potency entry is “inactive”.

For the compound `Cc1cc2cc3c(C)cc(=O)oc3c(C)c2o1`, the Potency entry is “inactive”. As to `CCCC(=O)C(C)=O`, the Potency entry was “inactive”. As to `CC(CN)CC(C)(C)CCN` (stereo not given), the Potency entry was “inactive”. For `Cc1ccc2c(c1)OCC(=O)CO2`, the Potency entry is “inactive”. With `Cc1cc(NC(=O)C2=C(O)c3ccccc3S(=O)(=O)N2C)no1`, the Potency result was “inactive”.

Take `CCNC(=O)C1CC(C)CCC1C(C)C` (stereo not given): the Potency result was “inactive”. To `CC(=O)/C=C/C1C(C)=CCC(C)C1(C)C` (stereo not given) belongs “inactive”; to `C[C@@H](Oc1ccc(CNC(=O)c2cccnc2Oc2ccc3c(c2)OCO3)c(F)c1)C(=O)O`, “inactive”. To `CC(=O)NCCCCCC(=O)O` belongs “inactive”. To `C[C@@H](O)[C@H]1C(=O)N2C(C(=O)O)=C(SCCN=CN)C[C@H]12` belongs “inactive”; to `CCC(CC)CO`, “inactive”; to `CC(=O)c1sc(C)nc1C`, “inactive”. For the compound `CCCCCCCC/C=C\CCCCCCCC(=O)OCCCC`, the Potency result was “inactive”. To `CCc1ccc(C=O)cc1` belongs “inactive”; to `COc1nccnc1NS(=O)(=O)c1ccc(N)cc1`, “inactive”. With `Cc1ccc(S(=O)(=O)O)c(C)c1` the entry was “inactive”; with `C=C1CC/C=C(\C)CC[C@@H]2[C@@H]1CC2(C)C`, “inactive”; with `C=COCCOCCOCCOC=C`, “inactive”.

Turning to `CC(C)=O`, the Potency entry is “inactive”. Consider `CCOc1cc([N+](=O)[O-])c(OCC)cc1N1CCOCC1`, for which the Potency entry is “inactive”. For `O=C1c2ccccc2C(=O)c2cc(S(=O)(=O)O)ccc21`, the Potency entry was “inactive”.

For `c1ccc2c(c1)ccc1c3ccccc3ccc21`, the Potency entry is “inactive”. As for `CCCCCCCCOS(=O)(=O)O`, the Potency result is “inactive”. With `O=C(O)c1cc(Cl)cc([N+](=O)[O-])c1Cl` the entry was “inactive”; with `O=C(O)Cc1ccc(Cl)cc1Cl`, “inactive”.

Turning to `Cc1cc(Cl)c(C)cc1Cl`, the Potency entry was “inactive”. As to `O=C(O)Cc1cn(-c2ccccc2)nc1-c1ccc(Cl)cc1`, the Potency result is “inactive”.

For the compound `CCC(C)NC(N)=O` (stereo not given), the Potency result was “inactive”. As to `OCCC(F)(F)C(F)(F)C(F)(F)C(F)(F)C(F)(F)C(F)(F)C(F)(F)C(F)(F)F`, the Potency result was “inactive”. As to `CCOC(=O)c1ncn2c1CN(C)C(=O)c1cc(F)ccc1-2`, the Potency result was “inactive”. Consider `O=C(O)CCSSCCC(=O)O`, for which the Potency result is “inactive”.
